This note sets out measurements from PubChem BioAssay (EPA / NIEHS).

Records with an inconclusive call do not appear. Active and inactive are the calls of the source. Rule for the calls, unless noted: active = hit-call score of the fitted dose curve at least 0.9, where 1 is the maximum; inactive = score below 0.9.

Assay [1] addresses CCAAT/enhancer-binding protein beta (Homo sapiens) (UniProt P17676). Briefly: ATG_C_EBP_CIS: Attagene CIS-FACTORIAL HepG2 Assay for human CCAAT/Enhancer Binding Protein (C/EBP) beta (AID 2282927). As to conditions: HepG2 Attagene cis-factorial transcription factor reporter; actives raise or lower the signal. An outline of the steps:
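Chemical-treated HepG2 cells (24 h) bearing cis-regulated reporter constructs were processed for total RNA, then reverse transcription, PCR amplification, fluorescent primer extension and fragment analysis; gain- and loss-of-signal were fitted against DMSO.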

Assay [2] is described as follows: ATG_DR4_LXR_CIS: Attagene CIS-FACTORIAL HepG2 Assay for human Liver X Receptor (LXR), DR4 submotif (AID 2282929). The conditions noted are these: HepG2 Attagene DR4 cis-reporter, mRNA transcription; actives raise or lower the signal. In outline:
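HepG2 cells transiently transfected with cis-promoter-driven multiplexed reporter units (DR4 element) were dosed for 24 h. Reporter mRNA was quantified by RT-PCR, fluorescent primer extension, HpaI digestion and capillary electrophoresis; bidirectional fitting versus DMSO baseline.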

Assay [3] is described as follows: ATG_AP_2_CIS: Attagene CIS-FACTORIAL HepG2 Assay for human Activator Protein 2 (AP-2) (AID 2282932). The conditions noted are these: HepG2 AP-2 cis-reporter, Attagene transcription factor profiling; actives raise or lower the signal. An outline of the steps:
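Assay in transfected HepG2 with promoter-regulated reporters, 24 h incubation after dosing. Signal is reporter mRNA fluorescence (RT-PCR, capillary electrophoresis), analysed for both increases and decreases relative to DMSO controls.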

Assay [4] deals with Transcription factor E2F1 (Homo sapiens) (UniProt Q01094). As to the kind of experiment: ATG_E2F_CIS: Attagene CIS-FACTORIAL HepG2 Assay for human E2F Transcription Factor 1 (AID 2282935). As to conditions: HepG2 Attagene cis-reporter, E2F reporter RNA transcripts; actives raise or lower the signal. An outline of the steps:
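In this cis-factorial format, endogenous factor activity drives transfected reporters in HepG2; transcripts collected at 24 h are quantified by fluorescence after RT-PCR and capillary separation.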

A short description of assay [5]: ATG_E_Box_CIS: Attagene CIS-FACTORIAL HepG2 Assay for human Enhancer Box (E-box) (AID 2282936). The conditions noted are these: HepG2 E-box cis-reporter transcription, actives raise or lower the signal. An outline of the steps:
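Measured 24 h post-dosing in HepG2 cells transfected with multiple cis-regulated reporter units, signal being reporter mRNA induction detected by fluorescent RT-PCR with capillary electrophoresis; gain or loss fitted against DMSO.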

The nature of assay [6]: ATG_M_19_CIS: Attagene CIS-FACTORIAL HepG2 Assay for M19 Transcription Factor (Internal Marker) (AID 2282939). As to conditions: HepG2 Attagene CIS-FACTORIAL M19 internal marker reporter; actives raise or lower the signal. In outline:
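Following a 24 h exposure, RNA from transfected HepG2 cells was reverse-transcribed, PCR-amplified with reporter-specific primers, end-labelled with 6-FAM and HpaI-digested before capillary separation. Values represent gain or loss versus DMSO.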

The nature of assay [7]: ATG_GLI_CIS: Attagene CIS-FACTORIAL HepG2 Assay for human Zinc Finger Protein GLI1 (AID 2282945). The conditions noted are these: HepG2, Attagene cis-factorial reporter mRNA, GLI element; actives raise or lower the signal. In outline: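 HepG2 cells transiently transfected with cis-promoter multiplexed reporter units report endogenous transcription factor activity. After 24 h chemical exposure, reporter mRNA was quantified by RT-PCR, 6-FAM labelling, HpaI digestion and capillary electrophoresis, with bidirectional fitting against DMSO.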

Assay [8] in a line: ATG_ISRE_CIS: Attagene CIS-FACTORIAL HepG2 Assay for human Interferon Regulatory Factor 1 (IRF1) binding to an Interferon-Stimulated Response Element (ISRE) (AID 2282948). As to conditions: HepG2 ISRE cis-reporter (Attagene), mRNA transcription readout; actives raise or lower the signal. In outline:
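Read-out: fluorescent RT-PCR products resolved by capillary electrophoresis, reporting endogenous transcription factor activity via ISRE-driven reporter mRNA in transfected HepG2 cells dosed for 24 h; gain or loss fitted relative to DMSO.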

Assay [9] is described as follows: ATG_M_32_CIS: Attagene CIS-FACTORIAL HepG2 Assay for M32 Transcription Factor (Internal Marker) (AID 2282949).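 Note: background control marker of the multiplexed CIS panel rather than a real target.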 As to conditions: HepG2 Attagene cis-factorial M32 reporter, mRNA; actives raise or lower the signal. An outline of the steps: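 Using DMSO as baseline, bidirectional curve fits were applied to reporter mRNA signals. These came from transiently transfected HepG2 cells exposed for 24 h, with RNA analysed by RT-PCR, FAM primer extension, HpaI digestion and CE.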

The target in assay [10] is Hepatocyte nuclear factor 6 (Homo sapiens) (UniProt Q9UBC0). As to the kind of experiment: ATG_HNF6_CIS: Attagene CIS-FACTORIAL HepG2 Assay for human Hepatocyte Nuclear Factor 6 (HNF6) (AID 2282952). As to conditions: HepG2 Attagene cis-factorial HNF6 reporter transcription; actives raise or lower the signal. In outline: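 Using cis-element reporters in HepG2 liver cells, the assay tracks endogenous factor-driven transcription 24 h post-dosing. Signal comes from 6-FAM-labelled, HpaI-digested RT-PCR fragments, with gain or loss scored against DMSO.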
Hepatocyte nuclear factor 6 (Homo sapiens), sequence (Q9UBC0 whole entry, looked up, the tested form may be a part): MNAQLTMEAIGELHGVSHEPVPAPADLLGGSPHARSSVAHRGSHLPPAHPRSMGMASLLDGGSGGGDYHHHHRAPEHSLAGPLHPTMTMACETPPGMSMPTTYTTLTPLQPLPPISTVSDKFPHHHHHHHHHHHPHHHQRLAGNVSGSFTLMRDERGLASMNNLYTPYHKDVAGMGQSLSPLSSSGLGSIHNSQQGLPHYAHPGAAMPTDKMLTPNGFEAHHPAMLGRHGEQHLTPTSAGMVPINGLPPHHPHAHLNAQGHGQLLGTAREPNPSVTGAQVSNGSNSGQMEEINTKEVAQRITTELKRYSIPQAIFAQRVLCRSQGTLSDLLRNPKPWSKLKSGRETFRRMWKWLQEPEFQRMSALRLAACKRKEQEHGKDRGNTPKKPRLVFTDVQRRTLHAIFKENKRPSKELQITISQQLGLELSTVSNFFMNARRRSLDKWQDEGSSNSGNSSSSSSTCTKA

The target of assay [11] is Heat shock factor protein 1 (Homo sapiens) (UniProt Q00613). As to the kind of experiment: ATG_HSE_CIS: Attagene CIS-FACTORIAL HepG2 Assay for human Heat Shock Transcription Factor 1 (HSE) (AID 2282953). As to conditions: HepG2 HSE cis-reporter, Attagene RNA transcription; actives raise or lower the signal. An outline of the steps: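 After a 24 h incubation with test chemical, transfected HepG2 cells were harvested for RNA; reporter transcripts were measured by RT-PCR and capillary electrophoresis. Values reflect gain or loss of signal relative to DMSO.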
Heat shock factor protein 1 (Homo sapiens), sequence (Q00613 whole entry, looked up): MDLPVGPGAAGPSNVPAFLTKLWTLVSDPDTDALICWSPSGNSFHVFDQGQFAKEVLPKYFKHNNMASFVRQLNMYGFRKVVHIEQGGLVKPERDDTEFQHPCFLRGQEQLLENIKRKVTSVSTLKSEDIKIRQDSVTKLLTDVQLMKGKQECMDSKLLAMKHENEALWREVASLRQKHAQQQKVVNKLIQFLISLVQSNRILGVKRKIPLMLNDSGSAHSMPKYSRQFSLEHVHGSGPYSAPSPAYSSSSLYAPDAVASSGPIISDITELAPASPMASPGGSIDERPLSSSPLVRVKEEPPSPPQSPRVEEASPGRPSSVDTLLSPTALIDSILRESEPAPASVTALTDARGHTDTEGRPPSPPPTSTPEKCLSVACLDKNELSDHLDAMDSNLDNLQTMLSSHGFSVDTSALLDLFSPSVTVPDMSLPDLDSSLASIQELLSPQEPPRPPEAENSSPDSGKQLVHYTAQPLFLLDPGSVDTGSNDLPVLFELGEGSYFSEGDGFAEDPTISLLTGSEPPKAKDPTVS

The nature of assay [12]: ATG_PXRE_CIS: Attagene CIS-FACTORIAL HepG2 Assay for human Pregnane X Receptor Element (PXRE) (AID 2282957). As to conditions: HepG2 Attagene CIS-FACTORIAL PXRE reporter, mRNA; actives raise or lower the signal. An outline of the steps:
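Using HepG2 transfected with multiple reporter transcription units, endogenous factor-driven transcription was scored as reporter mRNA after 24 h exposure.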

The nature of assay [13]: ATG_Sox_CIS: Attagene CIS-FACTORIAL HepG2 Assay for human SRY-box transcription factor (SOX) (AID 2282960). The conditions noted are these: HepG2 Attagene cis-factorial SOX reporter, mRNA; actives raise or lower the signal. An outline of the steps:
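HepG2 cells transiently transfected with cis-element-driven multiple reporter transcription units, dosed 24 h; reporter mRNA measured by RT-PCR, FAM labelling, HpaI digestion and capillary electrophoresis. Bidirectional fit versus DMSO baseline.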

In assay [14] the target is Transcription factor Sp1 (Homo sapiens) (UniProt P08047). As to the kind of experiment: ATG_Sp1_CIS: Attagene CIS-FACTORIAL HepG2 Assay for human Specificity Protein 1 (Sp1) (AID 2282961). The conditions noted are these: HepG2 Sp1 cis-reporter transcription, actives raise or lower the signal. An outline of the steps:
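HepG2 cells transiently transfected with multiple reporter transcription units driven by cis-regulatory elements; Sp1-responsive reporter mRNA measured 24 h after dosing by RT-PCR and capillary electrophoresis fluorescence, fitted bidirectionally against DMSO baseline.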

For assay [15], the target named is Signal transducer and activator of transcription 3 (Homo sapiens) (UniProt P40763). Briefly: ATG_STAT3_CIS: Attagene CIS-FACTORIAL HepG2 Assay for human Signal Transducer and Activator of Transcription 3 (STAT3) (AID 2282963). As to conditions: HepG2, Attagene cis-factorial STAT3 reporter transcription; actives raise or lower the signal. In outline: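 Uses human liver HepG2 transiently carrying cis-regulated reporter transcription units. Following 24 h dosing, reporter mRNA induction was detected by RT-PCR and capillary electrophoresis, analysed bidirectionally versus DMSO.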
Signal transducer and activator of transcription 3 (Homo sapiens), sequence (P40763 whole entry, looked up): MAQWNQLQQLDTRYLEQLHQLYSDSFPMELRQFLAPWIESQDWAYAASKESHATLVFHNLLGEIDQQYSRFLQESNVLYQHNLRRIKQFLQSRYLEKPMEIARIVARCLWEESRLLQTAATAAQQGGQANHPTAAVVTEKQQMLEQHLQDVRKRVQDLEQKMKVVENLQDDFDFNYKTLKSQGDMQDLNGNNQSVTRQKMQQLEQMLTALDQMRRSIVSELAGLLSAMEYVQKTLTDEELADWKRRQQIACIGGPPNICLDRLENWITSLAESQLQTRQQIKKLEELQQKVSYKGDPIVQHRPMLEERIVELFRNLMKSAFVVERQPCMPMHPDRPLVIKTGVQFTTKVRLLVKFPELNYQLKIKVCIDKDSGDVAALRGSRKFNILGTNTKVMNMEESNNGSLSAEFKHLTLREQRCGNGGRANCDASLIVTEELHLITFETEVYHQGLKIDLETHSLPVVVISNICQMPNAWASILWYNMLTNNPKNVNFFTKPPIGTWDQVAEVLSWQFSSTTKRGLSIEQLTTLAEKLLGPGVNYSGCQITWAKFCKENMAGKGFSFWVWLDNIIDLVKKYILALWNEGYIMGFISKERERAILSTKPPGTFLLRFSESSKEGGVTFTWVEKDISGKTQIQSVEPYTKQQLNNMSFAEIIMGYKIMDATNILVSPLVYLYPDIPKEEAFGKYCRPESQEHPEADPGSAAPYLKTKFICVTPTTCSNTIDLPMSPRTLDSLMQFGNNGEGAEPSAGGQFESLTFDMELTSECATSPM

Assay [16] in a line: ATG_TA_CIS: Attagene CIS-FACTORIAL HepG2 Assay for human TA Basal Promoter (AID 2282964). The conditions noted are these: HepG2 Attagene CIS-factorial TA basal promoter reporter; actives raise or lower the signal. In outline:
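Multiplexed mRNA reporter assay, HepG2, 24 h. Reporter cDNA amplified, 6-FAM primer-extended, HpaI-cut, CE-sized; DMSO = negative control and baseline.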

The nature of assay [17]: ATG_TCF_b_cat_CIS: Attagene CIS-FACTORIAL HepG2 Assay for human T-Cell-Factor with beta-catenin (TCF/b-cat) (AID 2282965). As to conditions: HepG2 TCF/beta-catenin cis-reporter transcription, actives raise or lower the signal. In outline:
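In this cis-format system, transfected HepG2 cells report endogenous transcription factor activity. Readout after 24 h exposure is reporter transcript abundance from RT-PCR and capillary electrophoresis, analysed for gain or loss of signal versus DMSO.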

A short description of assay [18]: ATG_TAL_CIS: Attagene CIS-FACTORIAL HepG2 Assay for human TAL Basal Promoter (AID 2282966).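 Note: background control endpoint measuring basal TAL promoter reporter mRNA not a specific factor.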 The conditions noted are these: HepG2 Attagene cis-factorial TAL promoter reporter; actives raise or lower the signal. In outline: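 After 24 hours of chemical exposure, transfected HepG2 cells yielded RNA that was converted to 6-FAM-labelled, HpaI-digested reporter fragments for capillary electrophoresis. Values derive from bidirectional fitting against DMSO controls.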

Assay [19] concerns the target X-box-binding protein 1 (Homo sapiens) (UniProt P17861). Briefly: ATG_Xbp1_CIS: Attagene CIS-FACTORIAL HepG2 Assay for human X-box Binding Protein 1 (XBP1) (AID 2282972). The conditions noted are these: HepG2 XBP1 cis-element reporter, Attagene multiplex; actives raise or lower the signal. In outline: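 Read-out: fluorescent reporter mRNA fragments resolved by capillary electrophoresis after RT-PCR. Human HepG2 liver cells carried transfected cis-promoter reporter units and were exposed to chemicals for 24 hours. Gain or loss of signal fitted relative to DMSO baseline.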

In assay [20] the target is Androgen receptor (Homo sapiens) (UniProt P10275). As to the kind of experiment: ATG_AR_TRANS: Attagene TRANS-FACTORIAL HepG2 Assay for human Androgen Receptor (AR) (AID 2282973; active = hit-call score of the fitted dose curve at least 0.9, where 1 is the maximum). As to conditions: HepG2 Attagene TRANS-FACTORIAL AR reporter transcription. An outline of the steps: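 Steps: transfect HepG2 with multiple GAL4-UAS reporter transcription units (TRANS format, exogenous NR-Gal4 protein); dose 24 h; isolate RNA, reverse-transcribe, PCR-amplify, FAM-label, HpaI-digest; resolve by capillary electrophoresis. Positive direction vs DMSO.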
Androgen receptor (Homo sapiens), sequence (P10275 whole entry, looked up, the tested form may be a part): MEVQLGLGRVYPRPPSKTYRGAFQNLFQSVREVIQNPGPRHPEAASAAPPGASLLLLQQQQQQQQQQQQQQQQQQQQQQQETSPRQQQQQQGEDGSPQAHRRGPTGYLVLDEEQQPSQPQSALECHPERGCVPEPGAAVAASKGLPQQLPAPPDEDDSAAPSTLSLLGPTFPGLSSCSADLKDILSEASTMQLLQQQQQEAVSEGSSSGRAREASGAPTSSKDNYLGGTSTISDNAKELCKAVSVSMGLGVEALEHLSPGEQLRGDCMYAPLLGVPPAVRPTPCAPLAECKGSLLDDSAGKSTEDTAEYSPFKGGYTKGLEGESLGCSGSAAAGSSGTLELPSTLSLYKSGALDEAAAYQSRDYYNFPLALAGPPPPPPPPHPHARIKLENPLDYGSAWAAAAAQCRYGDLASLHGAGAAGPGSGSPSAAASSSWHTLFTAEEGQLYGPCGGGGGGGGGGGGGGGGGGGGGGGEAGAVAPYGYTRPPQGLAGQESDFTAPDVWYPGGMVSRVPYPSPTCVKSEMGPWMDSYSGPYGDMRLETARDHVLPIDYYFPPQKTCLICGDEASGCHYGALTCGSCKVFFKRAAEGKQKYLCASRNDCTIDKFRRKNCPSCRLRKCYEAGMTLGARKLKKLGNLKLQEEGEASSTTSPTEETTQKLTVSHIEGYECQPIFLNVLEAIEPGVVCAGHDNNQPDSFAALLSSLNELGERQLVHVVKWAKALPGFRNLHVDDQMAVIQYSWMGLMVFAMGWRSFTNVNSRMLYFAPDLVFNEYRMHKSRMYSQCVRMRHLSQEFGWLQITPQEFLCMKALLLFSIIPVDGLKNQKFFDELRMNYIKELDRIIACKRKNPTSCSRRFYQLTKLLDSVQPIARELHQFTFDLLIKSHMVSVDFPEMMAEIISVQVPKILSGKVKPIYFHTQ

Transcription factor E2F1 (Homo sapiens), sequence (Q01094 whole entry, looked up): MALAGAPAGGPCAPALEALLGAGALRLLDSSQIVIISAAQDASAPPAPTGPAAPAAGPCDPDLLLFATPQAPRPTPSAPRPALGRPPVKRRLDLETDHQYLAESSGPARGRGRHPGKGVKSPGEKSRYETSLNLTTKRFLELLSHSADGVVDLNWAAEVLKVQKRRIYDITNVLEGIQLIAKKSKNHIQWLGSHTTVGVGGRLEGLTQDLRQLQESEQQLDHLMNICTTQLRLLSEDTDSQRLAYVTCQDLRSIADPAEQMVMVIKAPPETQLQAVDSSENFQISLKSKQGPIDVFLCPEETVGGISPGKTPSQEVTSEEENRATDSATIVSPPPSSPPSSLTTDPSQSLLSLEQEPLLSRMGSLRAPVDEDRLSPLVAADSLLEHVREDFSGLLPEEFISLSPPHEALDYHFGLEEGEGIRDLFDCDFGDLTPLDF
CCAAT/enhancer-binding protein beta (Homo sapiens), sequence (P17676 whole entry, looked up, the tested form may be a part): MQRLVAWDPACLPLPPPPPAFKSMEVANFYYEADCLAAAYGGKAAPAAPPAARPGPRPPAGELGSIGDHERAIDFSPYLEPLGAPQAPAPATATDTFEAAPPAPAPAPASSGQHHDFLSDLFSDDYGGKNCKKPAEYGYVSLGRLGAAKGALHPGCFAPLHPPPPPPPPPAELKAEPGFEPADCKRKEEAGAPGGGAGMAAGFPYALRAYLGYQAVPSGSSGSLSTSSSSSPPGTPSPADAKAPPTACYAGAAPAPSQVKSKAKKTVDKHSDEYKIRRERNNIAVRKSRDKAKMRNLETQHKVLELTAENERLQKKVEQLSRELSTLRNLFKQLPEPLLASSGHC
X-box-binding protein 1 (Homo sapiens), sequence (P17861 whole entry, looked up, the tested form may be a part): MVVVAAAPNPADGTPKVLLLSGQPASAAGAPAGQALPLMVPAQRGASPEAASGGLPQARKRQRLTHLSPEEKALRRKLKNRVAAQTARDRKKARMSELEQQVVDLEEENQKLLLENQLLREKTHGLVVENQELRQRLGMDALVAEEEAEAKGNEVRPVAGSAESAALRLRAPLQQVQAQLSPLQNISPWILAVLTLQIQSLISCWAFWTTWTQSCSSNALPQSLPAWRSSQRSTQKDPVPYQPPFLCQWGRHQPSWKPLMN
Transcription factor Sp1 (Homo sapiens), sequence (P08047 whole entry, looked up): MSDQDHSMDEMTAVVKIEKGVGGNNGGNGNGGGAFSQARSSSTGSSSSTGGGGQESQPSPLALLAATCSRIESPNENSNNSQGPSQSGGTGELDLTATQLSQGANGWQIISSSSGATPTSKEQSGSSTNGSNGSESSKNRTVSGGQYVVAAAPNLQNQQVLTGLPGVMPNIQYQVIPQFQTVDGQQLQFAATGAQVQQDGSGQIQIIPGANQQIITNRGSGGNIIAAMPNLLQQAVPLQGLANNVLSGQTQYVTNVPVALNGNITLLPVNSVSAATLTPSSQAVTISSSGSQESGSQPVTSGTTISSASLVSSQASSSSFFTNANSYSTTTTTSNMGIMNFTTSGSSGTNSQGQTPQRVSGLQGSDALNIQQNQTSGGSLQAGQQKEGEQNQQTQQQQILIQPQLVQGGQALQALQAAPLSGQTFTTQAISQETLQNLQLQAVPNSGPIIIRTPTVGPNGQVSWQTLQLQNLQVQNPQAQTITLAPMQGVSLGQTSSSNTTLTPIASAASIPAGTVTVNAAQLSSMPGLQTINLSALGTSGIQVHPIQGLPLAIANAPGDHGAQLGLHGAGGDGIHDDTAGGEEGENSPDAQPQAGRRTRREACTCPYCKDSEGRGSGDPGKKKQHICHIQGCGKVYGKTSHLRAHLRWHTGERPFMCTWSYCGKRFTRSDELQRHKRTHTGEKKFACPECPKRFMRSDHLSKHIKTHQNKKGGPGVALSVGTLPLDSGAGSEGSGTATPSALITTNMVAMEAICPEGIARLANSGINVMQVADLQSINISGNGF

In the case of `O=c1[nH]c(Cl)c(Cl)cc1Cl`, the outcome in assay [1], in assay [2], in [3], in assay [4], in [5] and in [6] was inactive. Besides, the molecule was classed as inactive in assay [7], in assay [8], in [9], in [10], in [11] and in [13]. The molecule was classed as inactive in assay [14], in assay [15], in assay [16], in [17], in assay [18] and in assay [19]. The outcome in [20] was inactive. Moreover, the AC50 in assay [12] is 38.7 µM (active).
Consider `CN1C[C@H](C(=O)N[C@]2(C)O[C@@]3(O)[C@@H]4CCCN4C(=O)[C@H](Cc4ccccc4)N3C2=O)C=C2c3cccc4[nH]cc(c34)C[C@H]21`, for which the result in assay [1], in assay [2], in assay [3], in [4], in assay [5] and in assay [6] was inactive. The result in assay [7], in assay [8], in assay [9], in assay [10], in assay [11] and in assay [13] was inactive. Moreover, the result in assay [14], in [15], in assay [16], in [18] and in [19] was inactive. The AC50 was 0.445 µM (active) in [12] and 94.2 µM (active) in assay [17].
Take `O=P(O)(Oc1ccccc1)Oc1ccccc1`: the result in assay [1], in assay [2], in assay [3], in assay [4], in assay [5] and in assay [6] was inactive. The outcome in [7], in [8], in [9], in [10], in assay [11] and in [13] was inactive. For the same molecule, the call in [14], in [15], in [16], in assay [17], in assay [18] and in assay [19] was inactive. Also, in assay [12], the AC50 is 74.2 µM (active).
With `N#Cc1cc(I)c(O)c(I)c1`, the result in assay [1], in [2], in [3], in assay [4], in assay [5] and in assay [6] was inactive. The molecule was classed as inactive in assay [7], in assay [8], in [9], in assay [10], in assay [11] and in [12]. Further, the call in assay [13], in assay [15], in [16], in [17], in assay [18] and in assay [20] was inactive. Also, the AC50 in assay [14] was 100 µM (active); in [19], 33.6 µM (active).
For `CN(C)CCOC(c1ccccc1)c1ccccc1`, the molecule was classed as inactive in assay [20].
With `CCC(C)(C)O`, the result in [1], in assay [2], in assay [3], in assay [4], in [5] and in [6] was inactive. Besides, the molecule was classed as inactive in [7], in assay [8], in assay [9], in assay [10], in [11] and in assay [12]. For the same molecule, the result in assay [13], in [14], in [15], in assay [16], in assay [17] and in [18] was inactive. Further, the molecule was classed as inactive in assay [19].

By AC50 is commonly meant the midpoint of the concentration-response curve, whichever way the signal moves.
